Compound activity from PubChem BioAssay.
BoNT A protease: inhibitors of Botulinum neurotoxin A light chain protease; multiplex microsphere protease substrate cleavage, flow cytometry; inhibition, % at 10 µM; 360,000 compounds, 0.17% hits; AID 588499
BoNT F protease: inhibitors of Botulinum neurotoxin F light chain protease | Multiplex microsphere protease cleavage assay, flow cytometry | inhibition, % at 10 µM | 360,000 compounds, 0.22% hits | AID 588497; in the data active = inhibition above about 35%, passing the limit was not always enough; inconclusive = no clear call, values can overlap the other calls
Bead autofluor: counter-screen for toxin protease inhibitors: compound fluorescence; compound autofluorescence counterscreen, microsphere flow cytometry; hits give high values; fluorescence intensity (concentration not given with the values); 360,000 compounds, 3.1% hits; AID 624483; in the data active = fluorescence intensity above about 16000; inconclusive = no clear call, values can overlap the other calls
SARS 3CLpro inh: SARS-CoV 3CLpro protease inhibition; inhibition, % at 6 µM; AID 1706; 290,000 compounds, 0.14% hits; recombinant SARS-CoV 3CLpro, quenched FRET peptide cleavage; P0C6X7; in the data active = inhibition above about 12%
Anthrax LF inh2: inhibitors of Bacillus anthracis lethal factor protease. 360,000 compounds, 0.12% hits. AID 588501. inhibition, % at 10 µM. multiplex microsphere protease cleavage assay, LF
Target sequence (P15917 whole entry, looked up): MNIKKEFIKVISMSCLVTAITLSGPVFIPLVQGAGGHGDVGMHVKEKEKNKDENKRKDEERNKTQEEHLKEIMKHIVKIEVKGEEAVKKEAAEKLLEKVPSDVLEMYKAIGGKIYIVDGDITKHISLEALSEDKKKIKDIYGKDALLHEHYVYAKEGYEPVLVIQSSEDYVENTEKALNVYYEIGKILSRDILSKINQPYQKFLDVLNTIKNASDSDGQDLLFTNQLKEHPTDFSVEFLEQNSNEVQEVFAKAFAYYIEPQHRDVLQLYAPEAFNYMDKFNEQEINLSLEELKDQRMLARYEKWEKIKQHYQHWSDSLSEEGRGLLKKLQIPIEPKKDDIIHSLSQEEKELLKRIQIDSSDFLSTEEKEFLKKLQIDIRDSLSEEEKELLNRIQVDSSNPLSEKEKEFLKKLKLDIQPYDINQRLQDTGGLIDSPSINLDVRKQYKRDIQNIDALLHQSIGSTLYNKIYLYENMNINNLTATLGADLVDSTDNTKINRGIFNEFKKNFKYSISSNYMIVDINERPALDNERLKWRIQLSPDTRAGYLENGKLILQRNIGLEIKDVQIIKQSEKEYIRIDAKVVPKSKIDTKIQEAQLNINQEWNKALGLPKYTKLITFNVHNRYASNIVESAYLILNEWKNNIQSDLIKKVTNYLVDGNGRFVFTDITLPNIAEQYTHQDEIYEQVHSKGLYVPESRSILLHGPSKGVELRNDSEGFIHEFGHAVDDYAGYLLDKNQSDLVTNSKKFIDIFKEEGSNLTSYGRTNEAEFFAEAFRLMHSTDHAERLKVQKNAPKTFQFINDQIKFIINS
Each line names hits and unclear results; the compound was inactive in the other large screens. This is a sample that favours compounds with a hit; in the whole collection about 3.5% have one here. Cut-off read from the data, not from the text of the source, unless noted: active = inhibition above about 30%; inconclusive = no clear call, values can overlap the other calls; inactive = below that.

Cc1cc(C)cc(N(C(=O)Cc2cccs2)C(C(=O)NC2CCCCC2)c2ccccn2)c1 (configuration not stated)	BoNT A protease inconclusive, Bead autofluor 23274
CNC(=O)COc1ccc(S(=O)(=O)Nc2ccc(C)cc2)cc1	none
CCCn1c(=N)c(C(=O)NCC2CCCO2)cc2c(=O)n3cccc(C)c3nc21 (configuration not stated)	none
COc1cc(C(=O)CSc2nnc(-c3ccc(O)cc3)n2CC2CCCO2)ccc1NC(C)=O (configuration not stated)	none
COc1ccc(-c2c3c(cc(C)[n+]2[O-])oc2ccc(OC)cc23)cc1	none
COc1ccc(S(=O)(=O)N2CCOC2CNC(=O)C(=O)NCCN2CCOCC2)cc1C (configuration not stated)	none
CCn1c(CC(C)C)n[nH]c1=S	none
COc1cccc(NC(=O)Cn2c(=O)oc3ccccc32)c1	Bead autofluor 23609
CCOC(=O)c1[nH]c(C)c(C(=O)Nc2ccc(C)c(Cl)c2)c1C	Bead autofluor 21453
S=C(NCCCN1CCOCC1)NC1CCCC1	none
Cc1cc(Nc2ccccc2N2CCOCC2)n2ncnc2n1	Bead autofluor 16563
Cc1cc(=O)oc2cc(OC(=O)c3ccccc3)ccc12	none
Cc1cccc(-n2c(SCC(=O)N3CCCC3)nc3n[nH]c(C)c3c2=N)c1	BoNT A protease inconclusive, Bead autofluor 22446
O=C(CN(Cc1cccs1)C(=O)CNS(=O)(=O)c1ccc(F)cc1)NCc1ccco1	none
COc1ccc(-c2csc(C)n2)cc1OC	Bead autofluor 23023
O=c1c(O)c(-c2cccs2)oc2ccccc12	BoNT A protease 31
COCCCNc1oc(-c2ccccc2OC)nc1C#N	none
CC(C)COC(=O)c1cc(-c2ccc(/C=N/n3cnnc3)o2)ccc1Cl	Bead autofluor 22229
O=C(NCc1ccccc1)C1CCCN(C(=O)Nc2ccccc2)C1 (configuration not stated)	BoNT A protease inconclusive, Bead autofluor 20689
O=C(Cc1cccs1)N(c1ccc(Br)cc1)C1C=CS(=O)(=O)C1 (configuration not stated)	none
CC1CCC(NC(=O)Cn2cnc3sccc3c2=O)CC1 (configuration not stated)	Bead autofluor inconclusive (no result: SARS 3CLpro inh)
CCS(=O)(=O)N1CCN(c2ccccn2)CC1	Bead autofluor 26268
Cc1cc(NC(=O)c2c([N+](=O)[O-])cnn2C)no1	Bead autofluor 20559
CCNC(=S)NNC(=O)c1cc(CC(C)C)nc2ccccc12	BoNT A protease inconclusive, Bead autofluor 22680
Fc1cccc(C2NC(=S)NC3=C2N2CCC3CC2)c1 (configuration not stated)	Bead autofluor 17015
CCn1c(CCNC(=O)c2ccc(Cl)cc2)n[nH]c1=S	none
O=C(NC1CCCCC1)N1CCCC1	Bead autofluor 21923
CCOc1ccc(S(=O)(=O)N2CCCC(C(=O)NCc3ccccn3)C2)cc1 (configuration not stated)	none
Cc1ccc(Nc2c([N+](=O)[O-])c(=O)n(C)c3ccccc23)cc1C	Bead autofluor 21534
CCNC(=S)NNC(=O)c1cc(-c2cccc(OC)c2)nc2ccccc12	none
COc1ccccc1OCCCn1c(=O)sc2ccccc21	BoNT A protease inconclusive, Bead autofluor 20682
COc1ccc(CC(=O)N2CCNC2=O)cc1	Bead autofluor 19689
Cc1ccc(Nc2nc(N)nc(CN3CCN(c4ccccc4)CC3)n2)cc1Cl	BoNT A protease inconclusive, Bead autofluor 21461
O=C1NC(=O)C2(Cc3ccccc3N3CCCC32)C(=O)N1c1ccccc1 (configuration not stated)	none
COc1cc(OC)cc(C(=O)NC2CCN(Cc3nnnn3Cc3cccs3)CC2)c1	Bead autofluor 25214
COCc1cc(C)n(CC(=O)Nc2cccc(C)c2)c(=O)c1C#N	none
CS(=O)(=O)N(CC(=O)NC1CCCC1)c1ccc(Oc2ccccc2)cc1	none
Cc1ccnc(NC(=O)CCc2c(C)nc3ncnn3c2C)c1	Bead autofluor 20457
COc1cccc(N2CCN(C(=O)CCn3c(=S)[nH]c4cc5c(cc4c3=O)OCO5)CC2)c1	none (no result: BoNT A protease, BoNT F protease, Bead autofluor, Anthrax LF inh2)
O=C(CSc1ncn(-c2ccccc2)n1)Nc1ccc(Br)cn1	Bead autofluor 21921
CC(C)(C)NC(=O)CN(C(=O)CS(=O)CC(=O)Nc1ccc(F)cc1)c1cccc(F)c1 (configuration not stated)	none
Cc1ccc(C(=O)Nc2nc(=O)n(C)s2)cc1	BoNT A protease inconclusive, Bead autofluor 22548
COc1cc2[nH]c(=S)n(C3CC3)c(=O)c2cc1OC	none
CCCCOP(=O)(c1ccc(N(C)C)cc1)C(O)c1ccncc1 (configuration not stated)	none
O=C(NCc1ccco1)c1ccccc1-c1ccccc1	Bead autofluor 22200
CCOc1ccc2[nH]c3c(N4CCN(c5ccccn5)CC4)ncnc3c2c1	Bead autofluor 18129
O=C1NCCN1C(=O)c1ccco1	Bead autofluor 22557
C/C=C(\C)CN1CCc2cc(OC)c(OC)cc2C1	Bead autofluor 24105
Fc1ccc(Cc2nnc(-c3cccs3)o2)cc1	none
C=CCOC(=O)C1=C(C)Nc2nnnn2C1c1cccs1 (configuration not stated)	Bead autofluor 17729
CCN(CC)c1ccc(/C=N/Nc2ccc(C)cc2)c(O)c1	none
COc1ccccc1C1C(C(=O)NCc2ccccc2)=C(C)Nc2ncnn21 (configuration not stated)	none
Cc1ccc(SCC(=O)OCC(=O)N(C)CC(=O)Nc2ccc(F)cc2)cc1	BoNT A protease inconclusive, BoNT F protease inconclusive, Anthrax LF inh2 inconclusive (no result: SARS 3CLpro inh)
CCn1c2ccccc2c2cc(NC(=O)CSc3nnc(-c4ccc(OC)c(OC)c4)n3N)ccc21	Bead autofluor inconclusive
COc1ccc(OCC(=O)Nc2cccc(OC)c2)cc1	Bead autofluor 17719
CCN(C(=O)Cn1c(=O)n2nc(CCn3nc(C)cc3C)nc2c2ccccc21)c1cccc(C)c1	none
COc1ccc(CC2(CO)CCN(Cc3cc4ccccc4o3)CC2)cc1	none
CC1CCN(c2cc(N(C)CCO)c([N+](=O)[O-])c3nonc23)CC1	none
CC1CCN(C(=O)c2ccc3c(c2)NC(=O)/C(=C/c2ccccc2)S3)CC1	none
Cc1cccc(C)c1-n1nnnc1C1c2ccccc2C(=O)N1CCCn1ccnc1 (configuration not stated)	none (no result: SARS 3CLpro inh)
CCOP(=O)(c1ccc(N(C)C)cc1)C(O)c1ccccc1OC (configuration not stated)	BoNT A protease inconclusive, Bead autofluor 18542
